From PubChem BioAssay (NCATS)
Records with an inconclusive call do not appear. Where a call stands in place of a potency, no number is given. Unmarked numbers belong to inactive results. Active and inactive are the calls of the source. Calls come from the whole dose curve; as a rule, active = well fitted curve in the direction sought with a large enough effect; inconclusive = small, poorly fitted or top-dose-only effect, or another doubt; inactive = no such curve, though single readings can be large; an effect the other way counts as inactive or inconclusive.

Legend:
[1] = P-glycoprotein substrates identified in KB-3-1 adenocarcinoma cell line, qHTS therapeutic library screen (AID 1346986); note: nearly all actives have a fitted effect of over 60% in size
Procedure, shortened: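 Counter-screen: cherry-picked hits retested in the KB pair and in HEK-293 pcDNA/MDR-19 cells ± tariquidar. Primary screen used 72 h CellTiter-Glo viability in KB-3-1 and KB-8-5-11.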

[2] = P-glycoprotein substrates identified in KB-8-5-11 adenocarcinoma cell line, qHTS therapeutic library screen (AID 1346987); note: nearly all actives have a fitted effect of over 65% in size; for activity change, negative = cytotoxicity: series mostly up to about 44 µM
Procedure, shortened: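 P-gp-mediated resistance screen: KB-8-5-11 cells treated 72 h with compounds in dose-response. CellTiter-Glo viability.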

Compound | Potency [1] | Potency [2] | outcome [1] | activity change, negative = cytotoxicity [2]
C[C@H](NC(c1cccc(C[P+](=O)O)c1)[C@H](C)O)c1ccc(Cl)c(Cl)c1 (stereo partly drawn) | inactive | inactive |  | 
COc1cc2c(cc1OC)CC(=O)N(CCCNC[C@H]1Cc3cc(OC)c(OC)cc31)CC2 | inactive | inactive |  | 
CC1(C)CC[C@]2(C(=O)O[C@@H]3O[C@H](CO)[C@@H](O)[C@H](O)[C@H]3O)CC[C@]3(C)C(=CCC4[C@@]5(C)C[C@@H](O)[C@H](O)[C@](C)(C=O)C5CC[C@]43C)[C@@H]2[C@@H]1O (stereo partly drawn) | inactive | inactive |  | 
O=C(O[C@H]1[C@@H]2C=CO[C@@H](O[C@@H]3O[C@H](CO)[C@@H](O)[C@H](O)[C@H]3O)[C@@H]2[C@@]2(CO)O[C@@H]12)c1ccccc1 | inactive | inactive |  | 
CC(C)S(=O)(=O)N[C@H]1CCOC[C@@H]1c1ccc(-c2ccc(C#N)s2)cc1 | inactive | inactive |  | 
O=C(O)/C=C/c1ccc(O)c(O[C@@H]2O[C@H](CO)[C@@H](O)[C@H](O)[C@H]2O)c1 | inactive | inactive |  | 
CC(=O)OCC1(O)CCC2C(COC3OC(CO)C(O)C(O)C3OC(=O)/C=C/c3ccc(O)cc3)=COC(OC(=O)CC(C)C)C21 (stereo not drawn) | inactive | inactive |  | 
CC(=O)c1cc2c(cc1O)OC(C)(C)C=C2 | inactive | inactive |  | 
CC(=O)O[C@@H]1[C@@H](O)[C@H](O[C@H]2CC[C@]34C[C@]35CC[C@]3(C)[C@@H]([C@@]6(C)CC[C@@H](C(C)(C)O)O6)[C@@H](O)C[C@@]3(C)[C@@H]5C[C@H](O[C@@H]3O[C@H](CO)[C@@H](O)[C@H](O)[C@H]3O)[C@H]4C2(C)C)OC[C@H]1O | inactive | inactive |  | 
CC(C)=CC/C=C(\C)[C@H]1CC[C@]2(C)[C@@H]1[C@H](O)C[C@@H]1[C@@]3(C)CC[C@H](O)C(C)(C)[C@@H]3[C@@H](O[C@@H]3O[C@H](CO)[C@@H](O)[C@H](O)[C@H]3O)C[C@]12C | inactive | inactive |  | 
CC(=O)OC1C[C@@]2(C)[C@@H](CC[C@@H](C)[C@]23Cc2c(O)cc4c(c2O3)CNC4=O)C(C)(C)[C@@H]1O (stereo partly drawn) | inactive | inactive |  | 
C[C@@H]1O[C@@H](O[C@H]2[C@H](O[C@H]3[C@H](O)[C@@H](C(=O)O)O[C@@H](O[C@H]4CC[C@@]5(C)C(CC[C@]6(C)C5CC[C@]57OC[C@@]8(CCC(C)(C)CC85)[C@H](O)C[C@]76C)C4(C)C)[C@@H]3O[C@@H]3O[C@H](CO)[C@@H](O[C@@H]4OC[C@@H](O)[C@H](O)[C@H]4O)[C@H](O)[C@H]3O)O[C@H](CO)[C@H](O)[C@@H]2O)[C@H](O)[C@H](O)[C@H]1O (stereo partly drawn) |  |  | inactive [at 9.29 µM] | 2.43% [at 9.29 µM]
CC(=O)N[C@H]1[C@H](O[C@H]2CC[C@@]3(C)C(CC[C@]4(C)C3CC=C3[C@@H]5CC(C)(C)CC[C@]5(C(=O)OC5OCC(O)C(O)C5O)CC[C@]34C)C2(C)C)O[C@H](COC2OC(C)C(O)C(OC3OC(C)C(O)C(O)C3O)C2O)[C@@H](O)[C@@H]1O (stereo partly drawn) |  |  | inactive [at 9.29 µM] | 4.96% [at 9.29 µM]
CCOCc1cc(OC)c(-c2ccc(C[C@H](NC(=O)c3c(F)cccc3F)C(=O)O)cc2)c(OC)c1 | inactive | inactive |  | 
O=C(O)Cc1cn(C2OCC(O)C(O)C2O[C@@H]2O[C@H](CO)[C@@H](O)[C@H](O)[C@H]2O)c2ccccc12 (stereo partly drawn) | inactive | inactive |  | 
O=C1NC(=O)C(c2cn(-c3ccccc3)nc2-c2ccc(F)cc2)N1 (stereo not drawn) | inactive | inactive |  | 
C[C@@H]1O[C@@H](O[C@H]2[C@@H]3C=CO[C@@H](O[C@@H]4O[C@H](CO)[C@@H](O)[C@H](O)[C@H]4O)[C@@H]3[C@@]3(CO)O[C@@H]23)[C@H](OC(=O)/C=C/c2ccccc2)[C@H](O)[C@H]1O | inactive | inactive |  | 
NC(=O)[C@H](O[C@@H]1O[C@H](CO)[C@@H](O)[C@H](O)[C@H]1O)c1ccccc1 | inactive | inactive |  | 
CC1=C(C(=O)O)/C(=C\CO[C@@H]2O[C@H](CO)[C@@H](O)[C@H](O)[C@H]2O)C(OC(=O)/C=C\c2ccc(O)cc2)C1 (stereo partly drawn) | inactive | inactive |  | 
CC1CC(O)C2(OC1=O)OC1C(O)C3C4CCC5CC(OC6OC(CO)C(O)C(O)C6OC6OC(C)C(O)C(O)C6O)CCC5(C)C4CCC3(C)C1C2C (stereo not drawn) | inactive | inactive |  | 
C/C(=C\CCC1(C)C2CCC(C2)C1(C)O)C(=O)O (stereo not drawn) | inactive | inactive |  | 
COc1cc(O)cc(/C=C/c2ccc(O[C@@H]3O[C@H](CO)[C@@H](O)[C@H](O)[C@H]3O)cc2)c1 | inactive | inactive |  | 
C=C1C(=O)O[C@@H]2C[C@H](C)[C@@]3(O)C=C(C(C)=O)[C@]4(CC3C[C@H]12)C(=O)O[C@H]1C[C@@H](C)C(CCC(C)=O)=CC[C@H]14 (stereo partly drawn) | inactive | inactive |  | 
COC(=O)CCSCc1ccc(-c2onc(C)c2NC(=O)OC(C)c2ccccc2Cl)cc1 (stereo not drawn) | inactive | inactive |  | 
